# Compounds with a hit are over-represented: about 18% of the library has one in this group of screens.
# LDHA inh: inhibitors of human lactate dehydrogenase A | purified LDHA, NADH/diaphorase-resazurin fluorescence; hits give low values | activity change, % (values are at about 110 or 230 µM) | hit rate 0.15% among 480,000 | AID 1347041; in the data active = activity change below about -30%; inconclusive = mostly about -25% to -30%
#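 Human LDH5 (2 nM) was incubated with 0.06 mM NADH and 0.2 mM pyruvate for 5 min at room temperature in Tris pH 7.4. Remaining NADH was coupled through diaphorase/resazurin, and resorufin fluorescence was read at 0 and 20 min.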
# VP16 counter: counter-screen for ROR gamma inhibitors: Gal4-VP16 reporter; hit rate 3.5% among 310,000; AID 2546; Drosophila S2 Gal4-VP16 UAS-luciferase, luminescence, 20 h; Potency, µM (doses to about 53.6 µM), hits mostly inhibitors;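 also: Gal4-VP16 expression switched on by copper sulfate through the metallothionein promoter; nearly all actives have a fitted effect of over 50% in size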
# IL-1B inflam inh: inhibitors of inflammasome signaling (IL-1 beta secretion) | THP-1 LPS/ATP IL-1B secretion, AlphaLISA, 16 h; hits give low values | AID 743279 | hit rate 4.7% among 360,000 | activity change, % at 57.5 µM; in the data active = activity change below about -50%; inconclusive = mostly about -30% to -49%
#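 Secreted IL-1B measured by AlphaLISA bead assay after 16 h compound exposure of THP-1 cells; compounds (final up to 57.5 uM) added 1 h before LPS (250 ng/mL) and ATP (1.25 mM) stimulation; lower signal means less secretion.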
# RORg inh: ROR gamma (mouse) transcription inhibition | Drosophila S2 Gal4-RORgamma UAS-luciferase reporter, 20 h | hit rate 5.4% among 310,000 | P51450 | AID 2551 | Potency, µM (highest dose often 53.6 µM), most hits filed as inhibitors; also: nearly all actives have a fitted effect of over 60% in size
# Target sequence (P51450 whole entry, looked up, the tested form may be a part): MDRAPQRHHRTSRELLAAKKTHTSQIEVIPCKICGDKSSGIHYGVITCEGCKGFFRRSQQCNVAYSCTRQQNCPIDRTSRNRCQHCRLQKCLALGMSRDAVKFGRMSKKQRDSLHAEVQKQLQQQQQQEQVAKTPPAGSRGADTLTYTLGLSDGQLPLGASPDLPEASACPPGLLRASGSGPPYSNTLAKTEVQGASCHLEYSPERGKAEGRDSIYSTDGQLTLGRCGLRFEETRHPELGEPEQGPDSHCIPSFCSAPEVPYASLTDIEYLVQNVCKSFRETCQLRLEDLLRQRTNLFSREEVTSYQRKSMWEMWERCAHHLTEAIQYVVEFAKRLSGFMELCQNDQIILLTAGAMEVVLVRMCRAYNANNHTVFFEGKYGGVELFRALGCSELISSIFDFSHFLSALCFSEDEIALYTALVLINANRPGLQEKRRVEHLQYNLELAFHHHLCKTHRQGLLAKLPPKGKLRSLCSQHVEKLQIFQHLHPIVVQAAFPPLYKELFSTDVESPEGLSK
#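 Luminescence from a UAS-regulated Photinus luciferase reporter in stably transfected Drosophila Schneider cells is measured; decreased signal marks ROR gamma inhibition. Fusion expression is induced by 700 uM copper sulfate for 20 hr.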
# TDP1 cell noCPT: qHTS for Inhibitors of human tyrosyl-DNA phosphodiesterase 1 (TDP1): qHTS in cells in absence of CPT; DT40 Tdp1-/- hTDP1 cells, no CPT, ATP luminescence, 48 h; Potency, µM (highest dose often 46.2 µM), hits mostly inhibitors; hit rate 15% among 420,000; AID 686978, 2013; also: nearly all actives have a fitted effect of over 55% in size
#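 Stably hTDP1-transfected Tdp1-null chicken DT40 cells were treated with library compounds minus camptothecin and grown for at least 48 hr at 37 °C, after which cellular ATP was quantified by luminescence.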
# TDP1 cell CPT: growth inhibition of DT40 Tdp1-/-;hTDP1 cells with camptothecin (screen for TDP1 inhibitors); chicken DT40 Tdp1-/-;hTDP1 cells + 20 nM CPT, ATP luminescence, 48 h; Potency, µM (series often up to 46.2 µM), most hits filed as inhibitors; hit rate 12% among 420,000; also: nearly all actives have a fitted effect of over 55% in size
#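 Cell growth measured by CellTiter-Glo luminescence after a minimum 48 h, 37 C compound exposure with 20 nM CPT in Tdp1-knockout DT40 cells stably expressing hTDP1, seeded 400/well; qHTS titration format.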
# A number is an active result; n = inactive; u = inconclusive; x = no result given; [ ] = another dose, or the depositor's remark. Unless noted, calls follow the shape of the dose curve; as a rule, active = well fitted curve in the direction sought with a large enough effect; inconclusive = small, poorly fitted or top-dose-only effect, or another doubt; inactive = no such curve, though single readings can be large; an effect the other way counts as inactive or inconclusive.
SMILES,LDHA inh,VP16 counter,IL-1B inflam inh,RORg inh,TDP1 cell noCPT,TDP1 cell CPT
Cc1c[nH]c2cccc(OCC(O)CNC(C)(C)C)c12 (stereo not drawn),n,n,n,1.41µM,n,n
Cc1ccc(NC(=S)NC(=O)c2ccccc2)cc1NC(=S)NC(=O)c1ccccc1,n,7.1µM,n,1.4µM,u,n
COCOc1cccc(CN2CCC(C)(Oc3ccc(C(C)=O)cc3)C2)c1 (stereo not drawn),n,x,n,x,u,u
CCN(CC)c1c([N+](=O)[O-])c(=O)n(CC)c2ccccc12,n,n,n,n,20.6µM,u
O=C(N/N=C/C(Br)=C/c1ccccc1)C1CC1,n,u,-75.7,u,13µM,8.2µM
COc1ccc(Cl)cc1C(=O)NC1CC(=O)N(c2ccc(F)cc2)C1 (stereo not drawn),n,x,x,x,x,x
CN(C)c1ccc(NC(=O)Cn2cc(S(=O)(=O)Cc3ccccc3Cl)c3ccccc32)cc1,n,x,x,x,8.2µM,u
CCOC(=O)c1ccccc1NC1c2ccccc2C(=O)N1C1CCN(C(=O)OCC)CC1 (stereo not drawn),n,n,n,n,16.4µM,u
Cc1ccc(C(=O)Nc2nnc(SCc3cc(=O)c4c(C)ccc(C)c4[nH]3)s2)cc1,n,x,x,x,10µM,18µM
COc1cccc(/C=C2\SC(=S)N(CCCC(=O)N3CCCCC3)C2=O)c1,n,12.6µM,n,4.47µM,u,u
COC(=O)[C@]1(Sc2ccc(OC)cc2)CC(=O)N[C@@H]1c1ccccc1,n,x,n,x,18.4µM,u
C#CCn1c(=NC(=O)c2ccc(Cl)s2)sc2cccc(OC)c21,n,n,n,2.2µM,u,u
O=C(Nc1cccc(Cl)c1)Nc1ccc2nccnc2c1,n,n,u,n,u,u
CCn1cc(C(=O)OCC(=O)Nc2c(C)cccc2C)c(=O)c2ccc(C)nc21,n,n,n,n,23µM,16µM
CCCCNC(=S)NNC(=O)c1ccncc1,n,n,n,u,n,n
Cc1ccc(NC(=O)Cn2cc(C#N)c3ccccc32)cc1,n,x,x,x,x,x
CN(C)c1ccc(C(=O)NCc2ccc3c(c2)CCN3C(=O)c2ccccc2)cc1,n,x,x,x,u,16µM
CCCCc1c(Cc2ccccc2)ncn1CCc1ccccc1OC,n,x,-58,x,5.2µM,2.9µM
O=C(CCC(=O)N1CCSc2ccccc21)NCc1ccccc1,n,n,n,n,n,u
O=C(O)C1=CC[C@@H](c2ccc(Cl)cc2)N(S(=O)(=O)c2ccc(Cl)cc2)C1,n,x,n,x,n,n
CC(C)c1ccc(NC(=O)[C@H]2O[C@@H]3OC(C)(C)O[C@@H]3[C@H]3OC(C)(C)O[C@H]32)cc1,n,x,x,x,21µM,5.2µM
Cc1cc(NC(=O)NCC(c2ccco2)N2CCCCC2)no1 (stereo not drawn),n,x,x,x,x,x
CCOc1cc(C2c3c(-c4ccccc4O)n[nH]c3C(=O)N2CCc2ccccc2)ccc1O (stereo not drawn),n,x,x,x,u,16.4µM
NC(=O)c1ccc(NC(=O)C#Cc2ccccc2)cc1,n,u,-101,u,8.2µM,u
CC(C)(C)NC(=O)C(c1ccccc1)n1c(-c2ccc(-c3ccccc3)cc2)nc2ccccc21 (stereo not drawn),n,x,n,x,u,u
SMILES,LDHA inh,VP16 counter,IL-1B inflam inh,RORg inh,TDP1 cell noCPT,TDP1 cell CPT
Cc1ccc(COC(=O)c2[nH]c3c(c2C)C(=O)CC(c2ccc(N(C)C)cc2)C3)cc1 (stereo not drawn),n,x,x,x,n,n
c1ccc(Cn2ccc(-c3cnc(-c4ccccc4)s3)n2)cc1,n,n,n,u,18.4µM,u
C=CC[C@H](CC(=O)N[C@H](CO)Cc1ccccc1)C(=O)N[C@H](COC(=O)[C@@H](CC=C)Cc1ccc(F)cc1)Cc1c[nH]c2ccccc12,n,x,n,x,n,n
CN1/C(=C/C(=O)C(F)(F)C(F)(F)C(F)(F)F)Sc2ccccc21,n,x,x,x,x,x
O=CNc1cc(-c2cccc(F)c2)cn2c(-c3ccc(F)cc3)cnc12,n,x,n,x,u,29µM
COc1ccc2cc(C3C(C#N)=C(N)OC(C)=C3C(C)=O)c(Cl)nc2c1 (stereo not drawn),n,n,n,n,21µM,u
N#C/C(=C\c1c(Cl)cccc1Cl)c1nn(-c2ccccc2)c(-n2cccc2)c1C#N,n,n,n,n,20.6µM,25.9µM
CCOC(=O)C(=CNc1cc(Cl)c(-c2ccco2)c(Cl)c1)C(=O)OCC,n,n,n,n,11.6µM,18.4µM
CCOC(=O)c1ccc(NC(=O)CSc2nc3ncccc3[nH]2)cc1,n,n,n,n,20.6µM,u
O=C1Cc2cc(S(=O)(=O)N3CCN(C(=O)Nc4ccccc4)CC3)ccc2N1,n,x,x,x,x,x
COc1ccc(C(=O)Nc2cc(OC)ccc2OC)cc1,n,n,n,n,n,n
CC(=O)Nc1ncc(Cc2cccc(Cl)c2)s1,n,u,n,n,n,n
CCOc1cccc(C(=O)NC(=S)Nc2ccc(N3CCN(CC)CC3)cc2)c1,n,u,u,11.2µM,23.1µM,u
COCCNc1ncnc2c1cnn2Cc1ccc(Cl)cc1,n,n,n,n,u,u
O=C(c1c[nH]c2ccccc12)C(Sc1cc(Cl)ccc1Cl)c1ccccc1 (stereo not drawn),n,x,x,x,x,x
Cc1c(C(=O)N(Cc2ccc(N(C)C)cc2)CC2CCCO2)oc2ccc(Br)cc12 (stereo not drawn),n,x,x,x,u,u
Fc1cccc(Cl)c1C1Nc2cccc3cccc(c23)N1,n,x,n,x,21µM,23µM
O=C(CSc1cccc2cccnc12)N1CCCC1,n,x,-116,n[0.365 µM],5.2µM,4.1µM
COc1ccc(-c2nc(-c3cccc(C)c3)no2)cc1OC,n,u,n,u,n,n
COC(=O)C1=C(C)N(c2ccc3c(c2)OCO3)C(=O)NC1c1cc(Br)ccc1OC (stereo not drawn),n,x,x,x,x,x
O=C(c1cc2nc(-c3ccccc3)cc(-c3ccccc3)n2n1)N1CCCC1,n,n,-67,n,u,u
COc1ccc(N2CCN(C(=O)c3cccc(-n4c(C)nc5cccnc54)c3)CC2)cc1,n,x,x,x,23µM,16µM
Cc1cccc(NC(=O)C2CCN(S(=O)(=O)c3c(C)noc3/C=C/c3ccco3)CC2)n1,n,n,u,u,23µM,16µM
COc1ccc(C(=O)NCc2cccc(C)c2)cc1,n,x,x,x,x,x
COc1ccc(S(=O)(=O)N(CC(=O)Nc2ccc(S(=O)(=O)N3CCOCC3)cc2)c2ccccc2)cc1,n,n,n,u,0.164µM,n
Cc1cccc(C)c1NC(=O)CN(Cc1ccccc1)Cc1ccccc1,n,x,n,x,21µM,u
Cc1ccc(C)c(Sc2ccc(NC(=O)CCl)cc2)c1,n,u,-88,n[10 µM],18µM,16µM
